Consider one compound from PubChem BioAssay (NCATS).

Several values for one entry are separate records, joined by “and”; a condition that tells them apart may be missing. Equal entries are not always repeated. Inconclusive results are not listed. Activity calls are given as the source filed them. Unless noted, calls come from the whole dose curve; as a rule, active = well fitted curve in the direction sought with a large enough effect; inconclusive = small, poorly fitted or top-dose-only effect, or another doubt; inactive = no such curve, though single readings can be large; an effect the other way counts as inactive or inconclusive.

Experiment [1] has as its target Vitamin D3 receptor (Homo sapiens) (UniProt P11473). As to the kind of experiment: qHTS assay for small molecule antagonists of vitamin D receptor signaling (AID 588541; calls by dose curve;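 note: receptor activated by calcitriol during compound treatment; series mostly up to about 77 µM; % is set by controls: 0 for no effect and ±100 for the full control effect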). The procedure, abridged: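 VDR-UAS-bla HEK293T cells in 2% charcoal-stripped FBS were stimulated with 1-alpha,25-dihydroxyvitamin D3 (3 nM final) plus compound for 16 h at 37 C. The beta-lactamase CCF4 readout was normalized to 50 nM agonist and DMSO, and Hill fits gave IC50.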

Experiment [2] has the same target. The experiment is described as follows: qHTS assay for small molecule agonists of vitamin D receptor signaling (AID 588543; calls by dose curve;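 note: 0% = DMSO basal and 100% = reference agonist control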). The procedure, abridged:
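qHTS in agonist mode: compound titrations stimulate a VDR-driven β-lactamase reporter in HEK293T cells over 16 h at 37 °C. Response normalized to 50 nM 1α,25-dihydroxyvitamin D3 = 100%, DMSO = 0%; Hill fitting gives EC50 and maximal response.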
For orientation: In qHTS, concentration-response curves come from the screen itself.

In experiment [3] the target is Thyroid hormone receptor beta (Homo sapiens) (UniProt P10828). As to the kind of experiment: qHTS assay for small molecule agonists of thyroid hormone receptor beta signaling (AID 588545; calls by dose curve). In outline: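 Agonist activity was read as beta-lactamase CCF4 fluorescence (405 ex, 460/530 em), scaled between DMSO (0%) and 10 nM T3 (100%), then Hill-fitted for EC50 and efficacy. HEK 293 TR-UAS-bla cells in 2% charcoal/dextran FBS medium were exposed 18 h at 37 C.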

Experiment [4] in a line: qHTS assay for small molecule antagonists of retinoid X receptor alpha signaling (AID 588546; active = well fitted inhibition curve with a large enough effect in the signal ratio, with a control signal flat, not every such curve was filed as active; the % refers to the signal ratio;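 note: cells stimulated with 9-cis-retinoic acid as agonist; % is set by controls: 0 for no effect and ±100 for the full control effect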). The note with it: HEK293T RXRa-UAS-bla, beta-lactamase ratio, antagonist mode; measured here: W530 green channel, cytotoxicity proxy. The procedure, abridged: (§1)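 Beta-lactamase reporter inhibition, read as CCF4 fluorescence ratio (ex 405, em 460/530 nm) after 2 h at RT. HEK293T UAS-bla cells, 2500/well, were stimulated with 9-cis-RA at 500 or 100 nM final alongside test compound for 18 h at 37 C.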

The target in experiment [5] is Retinoic acid receptor RXR-alpha (Homo sapiens) (UniProt P19793). The experiment is described as above. The note with it: HEK293T RXRa-UAS-bla, beta-lactamase ratio, antagonist mode. In outline:
as §1

Experiment [6] concerns the target Thyroid hormone receptor beta (Homo sapiens) (UniProt P10828). As to the kind of experiment: qHTS assay for small molecule antagonists of thyroid hormone receptor beta signaling (AID 588547; active = well fitted inhibition curve with a large enough effect in the signal ratio, with a control signal flat, not every such curve was filed as active; the % refers to the signal ratio;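 note: cells stimulated with 0.4 nM T3 agonist during compound exposure; series mostly up to about 77 µM; % is set by controls: 0 for no effect and ±100 for the full control effect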). The conditions noted are these: TR-UAS-bla HEK293, beta-lactamase ratio, antagonist mode, 18 h. In outline:
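TR-UAS-bla GripTite HEK293 cells in 2% charcoal/dextran FBS medium; compounds 0.59 nM to 92 uM with T3 at 0.4nM final, 18 h at 37 C. Beta-lactamase read by CCF4 fluorescence (460/530 nm); Hill fits gave IC50 and efficacy.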

Experiment [7] has as its target Voltage-gated inwardly rectifying potassium channel KCNH2 (Homo sapiens) (UniProt Q12809). As to the kind of experiment: qHTS Assay for Small Molecule Inhibitors of the Human hERG Channel Activity (AID 588834).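 Note: U2OS cells transduced with hERG by BacMam; top concentration of the series differs between compounds; % is set by controls: 0 for no effect and ±100 for the full control effect; lower thallium flux fluorescence means stronger hERG block; nearly all actives have a fitted effect of over 50% in size.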 The procedure, abridged:
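Cells were infected with hERG-BacMam virus for 4 hrs at room temperature, grown overnight, then seeded at 2000/well. After dye loading and roughly 10 min compound treatment, thallium influx was triggered and fluorescence recorded.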

The nature of experiment [8]: qHTS assay for small molecule agonists of the antioxidant response element (ARE) signaling pathway (AID 651741; active = well fitted activation curve with a large enough effect in the signal ratio; the % refers to the signal ratio; note: potency is the fitted concentration of half-maximal effect). The procedure, abridged: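 Stably integrated ARE-beta-lactamase reporter HepG2 cells; 16 h compound incubation, 37 C; LiveBLAzer FRET substrate 2 h at room temperature; fluorescence intensity.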
Experiment [9] is described as follows: qHTS assay for small molecule activators of the p53 signaling pathway (AID 651743; active = well fitted activation curve with a large enough effect in the signal ratio, not every such curve was filed as active; the % refers to the signal ratio; note: series mostly up to about 92 µM; % of control where 0% means no effect). The note with it: HCT-116 p53RE-bla, beta-lactamase FRET ratio, 16 h; stronger effect = higher value. The procedure, abridged:
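Following 16 hours of compound exposure at 37 C, HCT-116 cells bearing the p53RE-bla reporter were loaded with LiveBLAzer B/G FRET substrate for 2 hours at room temperature and fluorescence intensity was recorded.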

Experiment [10] in a line: qHTS assay for small molecule activators of the nuclear factor-kappa B (NF-kB) signaling pathway (AID 651749; active = well fitted activation curve with a large enough effect in the signal ratio; the % refers to the signal ratio; note: series mostly up to about 77 µM; % of control where 0% means no effect). The note with it: NF-kB-bla ME-180 cells, beta-lactamase FRET ratio, 16 h; stronger effect = higher value. The procedure, abridged: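 In this qHTS format, compounds acting as activators increase NF-kB-driven beta-lactamase in ME-180 cells, measured as disrupted FRET after 16 hr exposure at 37C and 5% CO2.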

Experiment [11] can be described thus: qHTS assay for environmental chemicals that activate the Aryl hydrocarbon Receptor (AhR) signaling pathway (AID 651777). Note: % of control where 0% means no effect; nearly all actives have a fitted effect of over 15% in size. The note with it: 1A2-DRE human hepatoma cells, luciferase, 24 h; stronger effect = higher value. The procedure, abridged: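 Measured luciferase activity, read 30 min after One-Glo addition at room temperature, from human hepatoma cells bearing a dioxin response element–CYP1A2 promoter reporter and exposed to compound for 24 hr at 37 C.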

Experiment [12] has as its target Peroxisome proliferator-activated receptor alpha (Homo sapiens) (UniProt Q07869). The experiment is described as follows: qHTS assay for small molecule agonists of the peroxisome proliferator-activated receptor alpha (PPARalpha) signaling pathway (AID 651778). Note: % of control where 0% means no effect. The conditions noted are these: PathHunter PPARalpha complementation, chemiluminescence, 6 h; stronger effect = higher value. The procedure, abridged: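 Enzyme-fragment complementation assay in which ligand-bound PPARalpha translocates and forms an active enzyme that generates chemiluminescence. Cells were plated overnight, exposed to compound for 6 hr at 37 C, and then given detection reagent for 60 min at room temperature.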

Experiment [13] concerns the target Nuclear receptor ROR-gamma (Homo sapiens) (UniProt P51449). As to the kind of experiment: qHTS assay for small molecule antagonists of the retinoid-related orphan receptor gamma (ROR-gamma) signaling pathway (AID 651802).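 Note: CHO cells with doxycycline-induced ROR-gamma expression; series mostly up to about 92 µM; % is set by controls: 0 for no effect and ±100 for the full control effect; nearly all actives have a fitted effect of over 60% in size.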 The procedure, abridged: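 Steps: cells dispensed; compound or DMSO transferred by pin tool; doxycycline added to induce the ROR response element-driven luciferase; plates held 16hr at 37C; ONE-Glo added and luminescence measured.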

Experiment [14] is described as follows: qHTS assay for small molecule agonists of the antioxidant response element (ARE) signaling pathway measured by Nrf2-dependant transcriptional activity (AID 720636; active = well fitted curve in the direction sought with a large enough effect in the repeat runs; an effect the other way counts as inactive or inconclusive;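 note: HepG2 cells with an ARE-driven luciferase reporter; % of control where 0% means no effect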). In outline: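 In HepG2 cells engineered with an Nrf2-responsive luciferase gene, ARE induction was quantified as luminescence after 16 hr compound treatment at 37 C.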
Experiment [15] in a line: qHTS assay for small molecule antagonists of the retinoid-related orphan receptor gamma (ROR-gamma) signaling pathway - cell viability counter screen (AID 720652; active = well fitted curve in the direction sought with a large enough effect in the repeat runs; an effect the other way counts as inactive or inconclusive;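 note: CHO reporter cells with doxycycline-induced ROR-gamma expression; series mostly up to about 92 µM; compound exposure lasted 16 hr before ATP read; % is set by controls: 0 for no effect and ±100 for the full control effect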). The procedure, abridged:
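Steps: seed CHO cells bearing TET-inducible ROR and ROR response element-luciferase; rest 5 hr at 37 C; add compound, then doxycycline; incubate 16 hr; add CellTiter-Glo and read luminescence as ATP-based viability.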

Experiment [16] in a line: qHTS assay for small molecule agonists of the antioxidant response element (ARE) signaling pathway measured by Nrf2-dependant transcriptional activity - cell viability counter screen (AID 720653; active = well fitted curve in the direction sought with a large enough effect in the repeat runs; an effect the other way counts as inactive or inconclusive; note: % is set by controls: 0 for no effect and ±100 for the full control effect). The conditions noted are these: ARE-bla HepG2 viability, CellTiter-Glo ATP luminescence, 16 h; stronger effect = lower value. In outline: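 ARE-bla HepG2 cells treated with compounds for 16 h at 37C; this counter screen measures viability as intracellular ATP by CellTiter-Glo luminescence after 30 min at room temperature.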

A short description of experiment [17]: qHTS assay for cell viability of HEK293 cells (AID 743288). Note: % is set by controls: 0 for no effect and ±100 for the full control effect; nearly all actives have a fitted effect of over 50% in size. The note with it: ATP luminescence (CellTiter-Glo), 18 h, stronger effect = lower value. The procedure, abridged:
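Quantitative high-throughput screen: compounds were pinned onto parental HEK293 cells (2,000 per well) after a minimum 5 h settling at 37 C, incubated 18 h at 37 C, and intracellular ATP measured by luciferase luminescence.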

A short description of experiment [18]: qHTS assay for cell viability of the p53RE-bla HCT-116 cell line (AID 743292). Note: % is set by controls: 0 for no effect and ±100 for the full control effect; nearly all actives have a fitted effect of over 55% in size. In outline: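 Intracellular ATP of p53RE-bla HCT-116 cells measured by luciferase luminescence following 16 h compound incubation at 37 C; DMSO-only wells served as vehicle controls.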
Experiment [19] is described as follows: Primary qHTS for inhibitors of nuclear receptor binding SET domain protein 2 (NSD2) in an RCH-ACV wild type WT cells (2C) (AID 1645877). Note: potency is the fitted concentration of half-maximal effect; nearly all actives have a fitted effect of over 70% in size.
For experiment [20], the target named is Glutathione peroxidase 1 (Homo sapiens) (UniProt P07203). As to the kind of experiment: Primary qHTS Assay for Inhibitors of Recombinant Selenoprotein Glutathione Peroxidase 1 (GPX1) (AID 1845191). Note: % is set by controls: 0 for no effect and ±100 for the full control effect; nearly all actives have a fitted effect of over 65% in size. In outline: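 GR-coupled readout: NADPH consumption tracked by fluorescence, ex 340/em 450 nm, at t=0 and after 15 min at RT. Final mix 10 nM GPX1, 1 mM GSH, 0.5 mM CHP, 0.5 mM NADPH, 100 nM GR, 0.01% BSA, following 30 min enzyme–compound preincubation.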
Sequence of Glutathione peroxidase 1 (Homo sapiens) (P07203 whole entry, looked up): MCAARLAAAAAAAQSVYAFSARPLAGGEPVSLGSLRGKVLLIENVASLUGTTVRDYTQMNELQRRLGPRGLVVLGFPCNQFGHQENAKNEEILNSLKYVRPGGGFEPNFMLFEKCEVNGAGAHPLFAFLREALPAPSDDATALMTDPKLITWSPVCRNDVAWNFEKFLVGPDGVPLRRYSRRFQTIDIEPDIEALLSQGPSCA

Sequence of Vitamin D3 receptor (Homo sapiens) (P11473 whole entry, looked up): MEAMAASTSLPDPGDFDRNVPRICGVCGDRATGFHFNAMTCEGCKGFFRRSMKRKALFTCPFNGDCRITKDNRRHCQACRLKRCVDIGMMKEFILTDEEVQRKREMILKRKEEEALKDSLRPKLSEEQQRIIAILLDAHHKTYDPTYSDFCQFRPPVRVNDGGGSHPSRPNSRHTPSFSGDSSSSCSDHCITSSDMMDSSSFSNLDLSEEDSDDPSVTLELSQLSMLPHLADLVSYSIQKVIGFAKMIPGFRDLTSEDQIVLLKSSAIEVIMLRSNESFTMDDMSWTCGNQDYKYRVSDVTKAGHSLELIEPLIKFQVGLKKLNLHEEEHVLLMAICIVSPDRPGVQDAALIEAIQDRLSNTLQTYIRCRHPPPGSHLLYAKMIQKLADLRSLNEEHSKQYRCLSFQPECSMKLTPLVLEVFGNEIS
Sequence of Thyroid hormone receptor beta (Homo sapiens) (P10828 whole entry, looked up): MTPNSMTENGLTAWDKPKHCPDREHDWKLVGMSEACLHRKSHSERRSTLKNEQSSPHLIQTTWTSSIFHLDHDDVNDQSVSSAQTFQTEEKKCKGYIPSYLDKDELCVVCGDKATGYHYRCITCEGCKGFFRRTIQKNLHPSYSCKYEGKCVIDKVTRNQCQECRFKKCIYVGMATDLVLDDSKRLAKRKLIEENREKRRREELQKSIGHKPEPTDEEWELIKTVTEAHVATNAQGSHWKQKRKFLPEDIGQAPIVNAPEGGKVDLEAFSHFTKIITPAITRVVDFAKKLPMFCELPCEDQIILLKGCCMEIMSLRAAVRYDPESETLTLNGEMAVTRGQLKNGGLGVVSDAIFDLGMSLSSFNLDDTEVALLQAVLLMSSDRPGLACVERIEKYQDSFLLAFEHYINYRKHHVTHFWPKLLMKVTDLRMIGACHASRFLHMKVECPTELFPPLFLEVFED
Sequence of Retinoic acid receptor RXR-alpha (Homo sapiens) (P19793 whole entry, looked up): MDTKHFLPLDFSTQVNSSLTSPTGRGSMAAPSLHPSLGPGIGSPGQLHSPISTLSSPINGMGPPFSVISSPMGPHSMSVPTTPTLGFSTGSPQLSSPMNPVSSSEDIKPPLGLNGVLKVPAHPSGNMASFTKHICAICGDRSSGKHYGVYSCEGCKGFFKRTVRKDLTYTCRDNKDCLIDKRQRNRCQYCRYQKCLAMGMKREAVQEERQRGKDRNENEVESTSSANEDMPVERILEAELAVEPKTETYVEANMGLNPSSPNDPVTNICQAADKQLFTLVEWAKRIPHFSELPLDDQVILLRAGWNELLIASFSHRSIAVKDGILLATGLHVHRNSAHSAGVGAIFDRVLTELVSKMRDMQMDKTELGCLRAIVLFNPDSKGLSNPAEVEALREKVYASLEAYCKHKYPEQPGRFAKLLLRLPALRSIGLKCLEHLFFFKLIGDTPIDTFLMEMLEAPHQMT
Sequence of Peroxisome proliferator-activated receptor alpha (Homo sapiens) (Q07869 whole entry, looked up, the tested form may be a part): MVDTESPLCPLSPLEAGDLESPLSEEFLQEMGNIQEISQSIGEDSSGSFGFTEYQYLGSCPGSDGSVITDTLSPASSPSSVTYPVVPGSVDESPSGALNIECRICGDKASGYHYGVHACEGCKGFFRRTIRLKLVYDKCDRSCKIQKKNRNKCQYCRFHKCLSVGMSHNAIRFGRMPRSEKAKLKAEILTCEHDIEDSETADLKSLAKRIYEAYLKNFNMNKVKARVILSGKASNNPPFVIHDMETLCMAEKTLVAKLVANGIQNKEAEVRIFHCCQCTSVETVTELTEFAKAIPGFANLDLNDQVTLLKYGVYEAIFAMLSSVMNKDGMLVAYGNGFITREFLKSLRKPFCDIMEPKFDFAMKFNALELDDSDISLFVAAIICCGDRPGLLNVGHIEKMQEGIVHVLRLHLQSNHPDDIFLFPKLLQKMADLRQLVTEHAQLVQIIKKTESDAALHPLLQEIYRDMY
Sequence of Nuclear receptor ROR-gamma (Homo sapiens) (P51449 whole entry, looked up): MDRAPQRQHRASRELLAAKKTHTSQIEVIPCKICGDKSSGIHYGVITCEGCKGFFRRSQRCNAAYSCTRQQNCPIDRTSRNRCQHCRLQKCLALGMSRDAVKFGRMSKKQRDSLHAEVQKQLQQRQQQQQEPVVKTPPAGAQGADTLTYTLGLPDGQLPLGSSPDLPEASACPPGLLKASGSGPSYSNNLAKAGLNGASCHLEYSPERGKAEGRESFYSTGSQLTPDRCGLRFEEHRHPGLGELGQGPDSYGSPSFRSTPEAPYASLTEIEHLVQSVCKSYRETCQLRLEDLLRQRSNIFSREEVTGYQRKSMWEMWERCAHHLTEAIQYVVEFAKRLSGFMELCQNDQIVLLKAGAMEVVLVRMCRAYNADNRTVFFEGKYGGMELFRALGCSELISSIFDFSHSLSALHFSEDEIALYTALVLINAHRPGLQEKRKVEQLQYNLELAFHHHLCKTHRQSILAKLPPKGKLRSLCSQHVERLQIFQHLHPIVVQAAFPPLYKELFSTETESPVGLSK
Sequence of Voltage-gated inwardly rectifying potassium channel KCNH2 (Homo sapiens) (Q12809 whole entry, looked up): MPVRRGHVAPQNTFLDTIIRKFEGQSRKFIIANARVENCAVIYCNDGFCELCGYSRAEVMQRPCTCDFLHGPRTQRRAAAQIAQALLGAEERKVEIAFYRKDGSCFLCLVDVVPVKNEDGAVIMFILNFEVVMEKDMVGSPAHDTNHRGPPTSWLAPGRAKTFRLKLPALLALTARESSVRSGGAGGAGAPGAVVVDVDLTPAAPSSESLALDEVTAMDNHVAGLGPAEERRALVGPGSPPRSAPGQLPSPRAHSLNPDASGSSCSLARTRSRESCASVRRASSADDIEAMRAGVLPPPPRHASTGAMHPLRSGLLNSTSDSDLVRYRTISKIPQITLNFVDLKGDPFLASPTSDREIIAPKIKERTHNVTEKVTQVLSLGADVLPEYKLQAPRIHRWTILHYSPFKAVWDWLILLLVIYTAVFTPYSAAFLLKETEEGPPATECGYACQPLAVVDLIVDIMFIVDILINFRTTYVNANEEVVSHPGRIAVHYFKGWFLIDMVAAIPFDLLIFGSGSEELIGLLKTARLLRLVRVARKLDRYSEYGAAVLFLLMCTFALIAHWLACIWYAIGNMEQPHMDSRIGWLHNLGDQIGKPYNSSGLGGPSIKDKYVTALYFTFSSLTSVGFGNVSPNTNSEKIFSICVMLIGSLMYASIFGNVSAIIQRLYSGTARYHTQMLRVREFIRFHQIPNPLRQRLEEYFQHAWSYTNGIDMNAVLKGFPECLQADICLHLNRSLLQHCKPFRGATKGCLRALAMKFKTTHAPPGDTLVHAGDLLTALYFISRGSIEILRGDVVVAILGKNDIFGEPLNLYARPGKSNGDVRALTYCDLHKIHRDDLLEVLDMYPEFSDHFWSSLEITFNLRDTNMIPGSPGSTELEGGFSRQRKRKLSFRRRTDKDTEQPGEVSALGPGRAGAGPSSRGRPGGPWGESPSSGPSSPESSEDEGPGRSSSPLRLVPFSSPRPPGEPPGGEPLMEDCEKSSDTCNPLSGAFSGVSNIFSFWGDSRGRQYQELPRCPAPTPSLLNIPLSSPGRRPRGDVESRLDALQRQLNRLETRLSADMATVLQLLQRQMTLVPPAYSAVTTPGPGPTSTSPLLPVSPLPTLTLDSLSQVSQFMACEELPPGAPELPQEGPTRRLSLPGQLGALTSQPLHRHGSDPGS

Take `CO[C@H]1/C=C/O[C@@]2(C)Oc3c(C)c(O)c4c(O)c(c(/C=N/N5CCN(C)CC5)c(O)c4c3C2=O)NC(=O)/C(C)=C\C=C\[C@H](C)[C@H](O)[C@@H](C)[C@@H](O)[C@@H](C)[C@H](OC(C)=O)[C@@H]1C`: the result in experiment [1], in experiment [2], in experiment [3], in experiment [7], in [13] and in experiment [14] was inactive. Besides, the compound was classed as inactive in experiment [15] and in experiment [18]. Moreover, the max response is 12.2% and 0.217% in experiment [4]; -24.8% (inactive) and 0.888% (inactive) in experiment [5]; -9.67% (inactive) and -6.67% (inactive) in experiment [12]; -3.19% (inactive) and -26% (inactive) in [16]; -14.9% (inactive) and -19.1% (inactive) in experiment [17]. The activity change % (negative = inhibition) in experiment [6] was 4.86% (inactive) and -12.3% (inactive). Also, the Potency was 54.5 µM (active) in [8] and 16.6 µM (active) in experiment [19]. For the same compound, the activation in [9] was -10.4% (inactive) and -9.54% (inactive); in experiment [10], -0.981% (inactive) and -2.03% (inactive); in experiment [11], 0.185% (inactive) and -0.0706% (inactive). For the same compound, in experiment [20], the Potency result was “inactive”.
